# Reference: PubChem BioAssay AID504834 (National Center for Advancing Translational Sciences (NCATS), 2011)
# Among all 320,000 compounds or so, about 22,000 (6.9%) were called active. Roughly 27% stayed inconclusive and do not appear here. Calls follow the shape of the dose curve; as a rule, active = well fitted inhibition curve with a large enough effect; inconclusive = small, poorly fitted or top-dose-only effect, or another doubt; inactive = no such curve, though single readings can be large or run the other way. What follows is part of a selection rich in actives, with near analogues and random picks from the rest.
# Experiment: Primary qHTS for delayed death inhibitors of the malarial parasite plastid, 96 hour incubation
# Conditions: P. falciparum luciferase reporter growth; series mostly up to 28.7 µM; activity change, negative = inhibition: at the top concentration
# From the text: The goal of this screen is to discover new antimalarial compounds that act by inhibiting the development of the apicoplast in the malarial parasite Plasmodium falciparum. The biochemical processes that make this organelle essential for erythrocytic stage parasites are not well understood. However, antibiotics such as azithromycin and tetracycline, which target the apicoplast translational machinery, have a potent antimalarial effect.
# We have developed a cell-based assay that measures parasite growth based on the expression of an integrated copy of a firefly luciferase reporter. To detect small molecules that cause this "delayed death" phenotype, erythrocytes infected with the luciferase-expressing parasites were incubated with compounds for either one or two generations, corresponding to 48 and 96 hours, respectively. Compounds that inhibit parasite growth in the second generation, but not the first, should be enriched in antimalarials that target the apicoplast. Growth inhibition is detected by a decrease in luciferase activity.
# Assay Provider: David Fidock and Eric Ekland, Columbia University
# Keywords: NIH Roadmap, MLPCN, MLI, MLSMR, qHTS, NCGC, qHTS, malaria, luciferase, viability
# Four microliters of infected erythrocytes (2% hematocrit, 0.05% parasitemia final concentration) in culture medium were dispensed and the plates incubated for 96 hours at 37 C in 5% CO2. Two microliters of luciferase detection reagent was added and luminescence was detected by a ViewLux (PerkinElmer) reader.
# % is scaled to controls: 0 for no effect and ±100 for the full control effect; potency is read from the fitted curve at half-maximal effect.
Compound,"activity change, negative = inhibition",Potency
N#CCCN1CCN(S(=O)(=O)c2ccc(S(=O)(=O)NC3CCCCC3)cc2)CC1,,8.28 µM (active)
FC(F)(F)c1cccc(-c2nc(COc3ccc(Cl)cc3Cl)no2)c1,-2.32% (inactive),
Cn1c(=O)c2c(nc(NCc3ccccc3)n2CC(N)=O)n(C)c1=O,23.9% (inactive),
Cc1nc2c(c(=O)n1Cc1ccco1)c1nc3ccccc3nc1n2Cc1ccccc1,27.6% [at 5.75 µM] (inactive),
CCOc1ncccc1C(=O)Nc1ccc(S(=O)(=O)Nc2nc(C)cc(C)n2)cc1,24.2% (inactive),
COc1ccc(CCNc2nc3ccc(C)cc3n3cnnc23)cc1OC,20.1% (inactive),
Cc1ccc(F)c(NC(=O)CCOc2ccccc2C)c1,38.1% (inactive),
Nc1ccc2nn(-c3ccc(Cl)cc3)nc2c1,155% (inactive),
Cc1ccc(C(=O)NCC(=O)O)cc1S(=O)(=O)N1CCCCC1,-3.2% (inactive),
COc1ccc(NC(=O)CN(C)C(=O)/C=C/c2cn(Cc3ccccc3)nc2-c2cccnc2)cc1,,9.28 µM (active)
CC(=O)C1=C(C)NC(=O)NC1c1ccc2c(c1)OCO2 (centres undefined),42.1% (inactive),
Cc1cc(F)ccc1S(=O)(=O)Nc1ccc(C(=O)N(C)Cc2ccco2)cc1,30% (inactive),
O=C(/C=C/c1ccc2c(c1)OCO2)NCc1ccc(F)cc1,255% (inactive),
Cc1ccc(C(=O)NC2CCCC(C)C2C)cc1S(=O)(=O)N1CCCCC1 (centres undefined),,14.7 µM (active)
N#CCCN(C(=O)COC(=O)c1ccc(S(=O)(=O)N2CCCCCC2)cc1)c1ccccc1,21.3% (inactive),
CCC(C)Sc1nc2c(cnn2-c2ccc(F)cc2)c(=O)[nH]1 (centres undefined),6.68% (inactive),
CC(/C=N/NC(=O)c1cc(-c2ccc3ccccc3c2)n[nH]1)=C\c1ccco1,10.6% (inactive),
CC(NC(=O)CCCC1CCCCC1)c1ccc(S(N)(=O)=O)cc1 (centres undefined),-2.5% (inactive),
Cc1cccc(N2CCN(C(C)C(=O)N3CCc4ccccc43)CC2)c1C (centres undefined),-15.4% (inactive),
CC(C)(C)n1cnnc1Sc1ccc([N+](=O)[O-])cn1,,1.65 µM (active)
COc1cc(OC)c(C(=O)NCc2ccc3c(c2)OCO3)cc1OC,,13.1 µM (active)
CCOc1cc(C)ccc1OCc1nnc(SCC(=O)Nc2cccc(C(=O)O)c2)n1-c1ccccc1,45% (inactive),
CCN(CC)c1ccc(NC(=O)CN2C(=O)NC3(CCc4ccccc43)C2=O)cc1 (centres undefined),29.7% (inactive),
O=C(CCS(=O)(=O)Cc1ccccc1)Nc1ccc2c(c1)OCCO2,,2.94 µM (active)
O=C(NCCCN1CCN(Cc2ccccc2)CC1)C1CCN(S(=O)(=O)N2CCCC2)CC1,-16% (inactive),
N#C/C(=C\c1cccnc1)C(=O)Nc1ccc(SC(F)F)cc1,0.243% (inactive),
O=C(Nn1cnnc1)c1cc(Cl)ccc1Cl,2.88% (inactive),
COc1ccc(C2CC(c3cccs3)=NN2c2ccc(F)cc2)cc1OC (centres undefined),0% (inactive),
O=C(c1ccc[nH]c1=S)N1CCN(S(=O)(=O)c2ccc(Br)cc2Cl)CC1,-19.4% (inactive),
